In PubChem BioAssay:
Active and inactive are the calls of the source.

Assays:
[1] = tested on: Plasmodium falciparum Sir2 (PF13_0152, Sir2A); experiment: Plasmodium falciparum Sir2A binding compounds – biochemical, small-molecule microarray, 635 nm fluorescence, primary screen (AID 1098); conditions: fluorescence 635 nm, higher = more signal;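 note: score merges spot fluorescence intensity with its signal-to-noise ratio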
[2] = probe aDKK1 binding to arrayed compounds – biochemical, biotinylated probe, 635/667 nm fluorescence, primary screen (AID 1099); conditions: small-molecule microarray, higher = more signal;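 note: score merges 667nm spot fluorescence with signal to noise across triplicate slides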
[3] = probe aCHRDL2 binding to arrayed compounds – biochemical, biotinylated probe, 635/667 nm fluorescence, primary screen (AID 1100); conditions: small-molecule microarray, higher = more signal
[4] = change in splice reporter luminescence, either direction, cell-based, HEK293, spliceosome inhibition project, primary screen (AID 1101); conditions: HEK293 splicing luciferase reporter, 24 h, higher = more signal, called active from +8 up or from −8 down;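 note: HEK293 cells carrying a splicing-competent luciferase reporter gene; test concentration not given here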
[5] = target: Fibroblast growth factor 10 (Homo sapiens) (UniProt O15520); experiment: compounds binding fibroblast growth factor 10 – biochemical, small-molecule microarray, 635 nm fluorescence, primary screen (AID 1102); conditions: FGF10 binding, fluorescence 635 nm, higher = more signal
Chain of Fibroblast growth factor 10 (Homo sapiens) (O15520 whole entry, looked up): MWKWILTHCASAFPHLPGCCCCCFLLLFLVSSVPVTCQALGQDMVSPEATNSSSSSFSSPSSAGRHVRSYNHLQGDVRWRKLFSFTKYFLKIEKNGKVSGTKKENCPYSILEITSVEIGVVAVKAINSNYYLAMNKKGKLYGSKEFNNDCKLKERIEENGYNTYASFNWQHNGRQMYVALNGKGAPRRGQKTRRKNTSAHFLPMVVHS

[6] = tested on: glycogen synthase kinase-3 (GSK3A per assay name; protocol says GSK3B); experiment: compounds binding glycogen synthase kinase-3 – biochemical, small-molecule microarray, 635 nm fluorescence, GSK3A, primary screen (AID 1103); conditions: fluorescence 635 nm, higher = more signal; note: the record names both GSK3A and GSK3B
[7] = target: Epidermal growth factor receptor (Homo sapiens) (UniProt P00533); experiment: compounds binding epidermal growth factor receptor – biochemical, small-molecule microarray, 635 nm fluorescence, primary screen (AID 1104); conditions: EGFR binding, higher = more signal;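 note: score merges 667 nm emission intensity with spot signal to noise over triplicate slides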
Chain of Epidermal growth factor receptor (Homo sapiens) (P00533 whole entry, looked up): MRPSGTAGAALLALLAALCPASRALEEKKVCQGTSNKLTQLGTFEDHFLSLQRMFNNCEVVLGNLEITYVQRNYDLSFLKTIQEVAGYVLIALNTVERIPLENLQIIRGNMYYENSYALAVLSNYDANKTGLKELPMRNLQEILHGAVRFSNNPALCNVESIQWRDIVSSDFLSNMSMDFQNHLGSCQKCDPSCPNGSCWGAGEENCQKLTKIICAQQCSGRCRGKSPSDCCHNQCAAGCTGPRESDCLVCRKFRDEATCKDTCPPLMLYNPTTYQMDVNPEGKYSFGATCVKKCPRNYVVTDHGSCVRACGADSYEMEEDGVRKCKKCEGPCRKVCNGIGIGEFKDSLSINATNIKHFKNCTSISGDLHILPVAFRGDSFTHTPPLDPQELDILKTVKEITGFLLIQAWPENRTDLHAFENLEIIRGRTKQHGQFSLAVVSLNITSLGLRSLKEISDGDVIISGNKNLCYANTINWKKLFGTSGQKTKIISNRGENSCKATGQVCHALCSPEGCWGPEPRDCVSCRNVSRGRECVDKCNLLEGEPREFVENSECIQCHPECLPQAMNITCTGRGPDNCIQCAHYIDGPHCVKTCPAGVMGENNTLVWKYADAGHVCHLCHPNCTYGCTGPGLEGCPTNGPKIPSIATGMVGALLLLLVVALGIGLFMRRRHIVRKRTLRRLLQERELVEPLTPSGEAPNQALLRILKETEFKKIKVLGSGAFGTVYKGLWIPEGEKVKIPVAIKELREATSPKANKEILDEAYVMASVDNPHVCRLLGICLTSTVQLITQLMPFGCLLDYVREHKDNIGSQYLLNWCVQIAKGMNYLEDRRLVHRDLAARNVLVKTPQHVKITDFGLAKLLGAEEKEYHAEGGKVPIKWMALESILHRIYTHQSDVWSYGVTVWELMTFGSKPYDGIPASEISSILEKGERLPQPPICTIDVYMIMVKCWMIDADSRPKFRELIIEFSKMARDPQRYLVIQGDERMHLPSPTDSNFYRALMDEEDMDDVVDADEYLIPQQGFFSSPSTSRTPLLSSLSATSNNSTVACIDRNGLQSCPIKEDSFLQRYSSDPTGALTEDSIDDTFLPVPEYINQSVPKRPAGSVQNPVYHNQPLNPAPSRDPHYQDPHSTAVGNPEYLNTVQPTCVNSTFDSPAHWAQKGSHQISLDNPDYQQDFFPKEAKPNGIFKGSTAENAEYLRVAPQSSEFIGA

[8] = target: Follistatin-related protein 3 (Homo sapiens) (UniProt O95633); experiment: compounds binding follistatin-related protein 3 – biochemical, small-molecule microarray, 635 nm fluorescence, primary screen (AID 1105); conditions: FSTL3 binding, higher = more signal;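 note: score merges emission near 667 nm and signal to noise per printed spot across three slides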
Chain of Follistatin-related protein 3 (Homo sapiens) (O95633 whole entry, looked up): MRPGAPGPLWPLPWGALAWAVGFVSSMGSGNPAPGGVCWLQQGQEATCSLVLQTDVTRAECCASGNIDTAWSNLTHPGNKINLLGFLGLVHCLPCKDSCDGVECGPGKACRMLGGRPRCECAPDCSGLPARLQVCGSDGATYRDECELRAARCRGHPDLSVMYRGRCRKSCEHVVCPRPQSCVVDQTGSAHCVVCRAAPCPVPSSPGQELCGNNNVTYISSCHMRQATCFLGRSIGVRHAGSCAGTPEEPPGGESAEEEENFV

[9] = target: Dickkopf-related protein 1 (Homo sapiens) (UniProt O94907); experiment: small molecules binding DKK1 protein – biochemical, small-molecule microarray, 635 nm fluorescence scan, primary screen (AID 1106); conditions: higher = more signal;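 note: score merges emission near 667 nm with signal to noise over three replicate slides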
Chain of Dickkopf-related protein 1 (Homo sapiens) (O94907 whole entry, looked up): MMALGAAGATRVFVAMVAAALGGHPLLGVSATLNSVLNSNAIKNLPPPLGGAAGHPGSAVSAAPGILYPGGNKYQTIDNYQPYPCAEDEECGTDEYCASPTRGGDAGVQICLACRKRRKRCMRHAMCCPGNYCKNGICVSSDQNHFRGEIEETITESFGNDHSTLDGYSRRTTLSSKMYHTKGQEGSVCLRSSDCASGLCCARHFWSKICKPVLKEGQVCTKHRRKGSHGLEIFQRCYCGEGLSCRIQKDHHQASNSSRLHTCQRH

[10] = tested on: Inhibin beta A chain (activin A); experiment: small molecules binding activin A – biochemical, small-molecule microarray, 635 nm fluorescence scan, primary screen (AID 1107); conditions: INHBA, higher = more signal;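 note: mouse activin A protein probed at 4.33 µg/mL on printed slides; score merges bound-protein fluorescence near 667 nm with spot signal-to-noise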
[11] = tested on: Human papillomavirus type 1a protein E7 (residues 44-93); experiment: small molecules binding HPV E7 44-93 – biochemical, small-molecule microarray, residues 44-93, 635 nm fluorescence, primary screen (AID 1108); conditions: fluorescence 635 nm, higher = more signal;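 note: E7 fragment applied at 1 µg/mL in TBST for 1 h at 4 C; score combines spot fluorescence with its signal to noise ratio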
[12] = hepatitis C replication reporter changes, two-sided – Huh7 cells, luciferase reporter, HCV replication inhibitor project, primary screen (AID 1109); conditions: Huh7 HCV replicon luciferase reporter, 48 h; higher = more signal;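 note: huh7 hepatoma cells harbouring a luciferase neomycin HCV replicon reporter; luciferase luminescence as measure of HCV replicon replication; test concentration not given here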
[13] = target: Left-right determination factor 2 (Homo sapiens) (UniProt O00292); experiment: small molecules binding LEFTY2 protein – biochemical, small-molecule microarray, 635 nm fluorescence scan, primary screen (AID 1110); conditions: higher = more signal
Chain of Left-right determination factor 2 (Homo sapiens) (O00292 whole entry, looked up): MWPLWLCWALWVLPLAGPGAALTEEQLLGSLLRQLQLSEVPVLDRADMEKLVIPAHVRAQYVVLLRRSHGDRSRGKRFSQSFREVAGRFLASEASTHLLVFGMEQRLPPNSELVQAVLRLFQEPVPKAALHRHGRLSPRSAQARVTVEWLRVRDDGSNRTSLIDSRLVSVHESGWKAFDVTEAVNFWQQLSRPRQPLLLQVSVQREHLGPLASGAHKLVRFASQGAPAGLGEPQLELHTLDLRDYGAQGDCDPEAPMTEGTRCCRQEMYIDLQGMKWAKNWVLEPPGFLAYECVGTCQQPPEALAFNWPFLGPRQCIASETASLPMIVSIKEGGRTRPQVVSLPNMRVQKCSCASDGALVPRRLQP

[14] = target: Calmodulin-1 (Homo sapiens) (UniProt P0DP23); experiment: small molecules binding calmodulin-1 with EGTA – biochemical, small-molecule microarray, Cy5-labelled CALM1, profiling panel (AID 1111); conditions: Cy5-CALM1 binding fluorescence, higher = more signal;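 note: labelled calmodulin applied in Tris saline Tween buffer holding calcium plus EGTA and DTT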
[15] = target: Calmodulin-1 (Homo sapiens) (UniProt P0DP23); experiment: small molecules binding Ca-loaded calmodulin-1 – biochemical, small-molecule microarray, Cy5-labelled CALM1, plus calcium, artefact control for SMM control-protein annotation, profiling panel (AID 1112); conditions: Cy5-CALM1 binding fluorescence, higher = more signal;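 note: score merges spot fluorescence with signal to noise from triplicate slides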
[16] = probe aWnt5a binding to arrayed compounds – biochemical, biotinylated probe, 635/667 nm fluorescence, primary screen (AID 1113); conditions: small-molecule microarray, higher = more signal;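 note: score merges 667 nm fluorescence intensity with signal-to-noise per printed feature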
[17] = probe aShh binding to arrayed compounds – biochemical, biotinylated probe, 635/667 nm fluorescence, primary screen (AID 1114); conditions: small-molecule microarray, higher = more signal;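 note: probe is biotin-labelled aShh protein from a stem cell growth factor screen; measures binding of labelled protein to compounds printed on the slide; score merges feature fluorescence at 667 nm with signal-to-noise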
[18] = probe aNog binding to arrayed compounds – biochemical, biotinylated probe, 635/667 nm fluorescence, primary screen (AID 1115); conditions: small-molecule microarray, higher = more signal;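 note: probe is biotinylated aNog protein used at 0.15 µg/mL for 1 h at 4 C; z-score combines 667 nm fluorescence of each spot with its signal to noise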
[19] = target: Torsin-1A-interacting protein 1 (Homo sapiens) (UniProt Q5JTV8); experiment: compound microarray binding of lysate hLAP1 – cell lysate, small-molecule microarray, COS7 lysate, 635/667 nm fluorescence, primary screen (AID 1116); conditions: 635 nm fluorescence, higher = more signal
Chain of Torsin-1A-interacting protein 1 (Homo sapiens) (Q5JTV8 whole entry, looked up): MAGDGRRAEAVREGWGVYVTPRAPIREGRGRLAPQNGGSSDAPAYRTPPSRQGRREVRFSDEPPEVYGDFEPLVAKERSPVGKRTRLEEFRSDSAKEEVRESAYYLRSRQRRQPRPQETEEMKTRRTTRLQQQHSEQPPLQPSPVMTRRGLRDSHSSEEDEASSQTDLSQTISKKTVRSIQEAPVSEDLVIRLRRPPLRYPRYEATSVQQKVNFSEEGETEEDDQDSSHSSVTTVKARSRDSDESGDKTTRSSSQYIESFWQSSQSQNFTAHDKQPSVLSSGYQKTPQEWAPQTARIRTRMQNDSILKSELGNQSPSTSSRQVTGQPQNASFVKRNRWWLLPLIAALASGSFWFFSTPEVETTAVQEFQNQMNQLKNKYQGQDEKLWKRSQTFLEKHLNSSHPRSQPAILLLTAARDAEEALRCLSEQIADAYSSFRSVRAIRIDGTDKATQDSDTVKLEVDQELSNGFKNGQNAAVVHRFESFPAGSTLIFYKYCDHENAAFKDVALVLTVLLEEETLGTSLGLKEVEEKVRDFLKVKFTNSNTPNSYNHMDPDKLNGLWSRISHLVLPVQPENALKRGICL

[20] = target: Alpha-bungarotoxin (Bungarus multicinctus) (UniProt P60615); experiment: compounds binding labelled alpha-BTX control protein – biochemical, small-molecule microarray, Alexa647 label, 635/667 nm fluorescence, artefact control for SMM control protein annotation, profiling panel (AID 1117); conditions: alpha-BTX-A647 binding fluorescence, higher = more signal
Chain of Alpha-bungarotoxin (Bungarus multicinctus) (P60615 whole entry, looked up): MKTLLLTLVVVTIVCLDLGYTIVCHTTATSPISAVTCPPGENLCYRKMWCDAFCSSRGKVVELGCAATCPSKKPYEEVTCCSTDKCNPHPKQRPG

| Compound | composite z-score [1] | composite z-score [2] | composite z-score [3] | z-score [4] | composite z-score [5] | composite z-score [6] | composite z-score [7] | composite z-score [8] | composite z-score [9] | composite z-score [10] | composite z-score [11] | z-score [12] | composite z-score [13] | composite z-score [14] | composite z-score [15] | composite z-score [16] | composite z-score [17] | composite z-score [18] | composite z-score [19] | composite z-score [20] |
| --- | --- | --- | --- | --- | --- | --- | --- | --- | --- | --- | --- | --- | --- | --- | --- | --- | --- | --- | --- | --- |
| COc1ccccc1CN1C(=O)c2ccccc2[C@@H](C(=O)NCCN2CCOCC2)[C@@H]1c1ccc(CO)cc1 | 1.5 | -0.0936 | 0.658 | -0.468 (inactive) | -0.264 | 0.342 | -0.502 | -0.334 | -0.0485 | 0.52 | 0.623 | -1.64 | -0.725 | -0.652 | 0.0041 | -0.185 | 0.123 | -0.232 | 1.01 | -0.737 |
| COc1cccc(C(=O)O[C@H]2CC[C@]3(C)C4=C(CCC3C2(C)C)[C@]2(C)CC[C@H]([C@H](C)CCCC(C)C)[C@@]2(C)CC4)c1 (stereo not given in full) | 0.399 | -0.056 | -0.495 | -1.23 (inactive) | 0.647 | 0.495 | 0.527 | 0.459 | 0.389 | 0.468 | -0.212 | 0.004 | 0.359 | -0.0348 | -0.441 | -0.202 | -0.138 | -0.0689 | 0.105 | 0.3 |
| O=c1cccc(C=Cc2ccccc2)o1 | -1.32 | 0.121 | 0.756 | -0.121 (inactive) | -0.629 | 0.0144 | -1.16 | -0.657 | -1.36 | 0.758 | -0.64 | -0.854 | -1.31 | -0.471 | -0.274 | -0.145 | 0.147 | -0.411 | -0.363 | -0.374 |
| COc1ccc([Si](C)(C)[C@@H]2[C@@H](CC(=O)N(CCO)Cc3ccccc3)O[C@]3(C(=O)N(C)c4ccccc43)[C@H]2C)cc1 | 1.24 | 0.909 | 0.0207 | 0.841 (inactive) | 1.05 | 1.16 | 0.749 | 1.39 | 1.32 | 1.16 | 0.906 | -3.95 | 0.813 | 0.773 | -0.193 | -0.0721 | 0.366 | 0.422 | 0.44 | 0.805 |
| COc1cc(CO)ccc1OC(C)=O | 0.144 | -0.082 | -0.526 | -0.749 (inactive) | 0.171 | 0.536 | 0.558 | 0.516 | 0.668 | 0.167 | 0.464 | -0.147 | 0.388 | 0.0543 | -0.267 | 0.127 | 0.0815 | -0.0615 | 0.47 | 0.298 |
| O=C1O[C@H](c2ccccc2)[C@H](c2ccccc2)N2[C@H]1[C@@H](C(=O)N1CCN(c3ncccn3)CC1)[C@]1(C(=O)Nc3ccccc31)[C@H]2c1ccc(OCCO)cc1 | 0.348 | -0.0864 | 0.174 | -1.15 (inactive) | 1.29 | 1.22 | 0.665 | 1.32 | 0.632 | 0.395 | 1.42 | -1.67 | 0.609 | -0.316 | -0.802 | -0.0286 | -0.0578 | -0.0464 | 0.75 | 0.4 |
| O=C(CCN1CCOCC1)c1cccc(O)c1 | 1.63 | 0.191 | -0.399 | 0.964 (inactive) | 1.37 | 1.22 | 1.74 | 1.49 | 1.8 | 1.53 | 0.591 | -3.35 | 1.47 | -0.396 | -1.21 | -0.0372 | -0.123 | -0.158 | 0.0422 | 1.4 |
| COC(=O)C(CC#Cc1ccc2c(c1)[C@]1(C(=O)N2)[C@H](C(=O)NC[C@H](O)c2ccccc2)[C@H]2C(=O)O[C@H](c3ccccc3)[C@H](c3ccccc3)N2[C@@H]1c1ccc(OCCO)cc1)C(=O)OC | 1.71 | 1.61 | 0.0724 | 0.0839 (inactive) | 1.3 | 1.3 | 0.767 | 1.46 | 1.14 | 1.21 | 1.45 | -1.95 | 0.696 | 1.5 | 1.1 | 0.174 | 0.986 | 0.945 | 0.053 | 2.23 |
| CC(C)c1ccc(NN2C(C(O)c3ccc(N(C)C)cc3)C=CC3C(=O)N(c4ccccc4)C(=O)C32)cc1 (stereo not given) | 1.24 | 0.64 | 0.947 | -0.132 (inactive) | 0.782 | 0.267 | 0.0151 | 1.25 | 0.469 | 0.898 | 1.42 | 1.61 | 0.0148 | 1.44 | 0.176 | 0.0317 | 0.13 | 0.842 | 0.488 | 1.73 |
| COc1ccc(C(=O)Nc2cccc(CN3C(=O)[C@]4(O[C@H](CC(=O)N5CCC[C@H]5CO)[C@@H]([Si](C)(C)c5ccc(OC)cc5)[C@@H]4C)c4ccccc43)c2)cc1 | 1.27 | -0.202 | -0.067 | -0.0342 (inactive) | 0.703 | 1.12 | 0.317 | 0.737 | 0.65 | -0.0762 | 1.23 | -2.84 | 0.419 | 0.418 | 0.252 | -0.0285 | -0.0959 | 0.0733 | 1.06 | 0.954 |
| C=C(CCCC)/C(=C/C[C@H](OC(C)=O)c1ccc(CO)o1)c1cnc2ccccc2c1 | 1.11 | -0.179 | -0.531 | -0.276 (inactive) | 1.35 | 1.21 | 0.497 | 1.49 | 0.601 | 1.69 | 1.39 | -1.54 | 0.487 | 0.229 | -0.693 | -0.0478 | 0.292 | -0.28 | -0.092 | 1.73 |
